# Active and inactive are the calls of the source. The rule behind the calls is not given here.
# System: Aerobactin synthetase IucA (Klebsiella pneumoniae hvKP1)
# Assay: Biochemical IucA enzyme inhibition primary screen of the Spectrum library (AID 1346200);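 note: 100% = wells without compound and 0% = wells lacking enzyme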
# Details: malachite green pyrophosphate, A620, at 8 µM, active compounds read low
row,Structure (SMILES),activity remaining
1,CCCCC(CC)CN=C(N)NC(N)=NCCCCCCN=C(N)NC(N)=NCC(CC)CCCC (stereo not given),98.4% (inactive)
2,CN(C)CCc1c[nH]c2ccc(CS(=O)(=O)N3CCCC3)cc12,128% (inactive)
3,CC1=C(C(=O)O)N2C(=O)[C@@H](NC(=O)C(N)c3ccc(O)cc3)[C@H]2SC1 (stereo not given in full),103% (inactive)
4,COc1ccc(-c2cc(=O)c3c(O)c(OC)c(OC)c(OC)c3o2)cc1OC,80.1% (inactive)
5,C[C@@H]1OC(O[C@H]2[C@H](OC(=O)[C@]34CCC(C)(C)CC3C3=CCC5[C@@]6(C)CC[C@H](OC7O[C@@H](C)[C@H](O[C@@H]8OC[C@@H](O)[C@H](O)[C@H]8O)[C@@H](O)[C@H]7O)C(C)(C)C6CC[C@@]5(C)[C@]3(C)CC4O)OC[C@H](O)[C@H]2O)[C@H](O)[C@H](O)[C@H]1O[C@@H]1O[C@H](CO)[C@@H](O)[C@H](O)[C@H]1O (stereo not given in full),99.8% (inactive)
6,CCC(=O)O[C@H]1CCC2C3CCc4cc(O)ccc4C3CC[C@@]21C (stereo not given in full),101% (inactive)
7,CC(=O)O[C@@H]1C[C@@]23C[C@@]24CC[C@H](O[C@@H]2OC[C@@H](O)[C@H](O)[C@H]2O)C(C)(C)C4CCC3[C@]2(C)C[C@@H]3OC4(C[C@@H](C)[C@@H]3[C@@]12C)O[C@H](O)[C@]1(C)O[C@H]41 (stereo not given in full),87.7% (inactive)
8,CC(C)[C@@H]1CC[C@@H](C)C[C@H]1O,95.9% (inactive)
9,N[C@@H]1[C@@H](O)[C@H](O)[C@@H](CO)O[C@H]1O,80.8% (inactive)
10,COC1CC(O[C@H]2CC[C@]3(C=O)C4CC[C@]5(C)C(C6=CC(=O)OC6)CC[C@]5(O)C4CC[C@]3(O)C2)OC(C)C1O (stereo not given in full),117% (inactive)

# Source: PubChem BioAssay
